Data as given in PubChem BioAssay AID2685 (National Center for Advancing Translational Sciences (NCATS), 2010).
In all, about 320,000 compounds went through this assay and about 2,100 (0.66%) were called active. Inconclusive results (about 53%) are left out. The sample holds actives, similar compounds and a random draw of the others, so the mix is not that of the screen. The call rests on the fitted dose curve; in most records, active means well fitted inhibition curve with a large enough effect in the signal ratio, with a control signal flat (not every such curve was filed as active); inconclusive means small, poorly fitted or top-dose-only effect, or effect the other way, or a change in a side signal; inactive means flat fitted curve, though single readings scatter; the % refers to the signal ratio.

Assay: qHTS Assay for Lipid Storage Modulators in Drosophila S3 Cells;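 on cell number change: cells counted by Cell Tracker Red CMTPX staining in the red channel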
Settings: BODIPY lipid droplet fluorescence, 18-24 h, cells fed with added oleic acid; cell number change: measured here: cell count max response; series mostly up to 46.1 µM
How it was run: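 Drosophila S3 cells loaded with oleic acid (400 uM, as added) and compounds at several concentrations; lipid droplets imaged by 488-nm laser-scanning cytometry, 500–530 nm intensity and object ratio to cell channel. Percent activity normalized to 20 uM Triacsin C.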
Potency means the concentration at half of the fitted maximal effect.

Row | Compound | Potency | cell number change
1 | Cc1ccc(NC(=O)c2ccc(CN3CCc4ccccc4C3)cc2)cc1 | inactive | 6%
2 | C=CCNC(=O)/C(C#N)=C\c1cc(Cl)c(OCC)c(OC)c1 | 14.6 µM (active) | -28.8%
3 | COc1ccc(CC(=O)OCC(=O)Nc2ccc3c(c2)OCCO3)cc1OC | inactive | 3.44%
4 | CC1Sc2ccc(S(=O)(=O)N3CCC(C(=O)Nc4ccc(Cl)cc4)CC3)cc2NC1=O (centres undefined) | inactive | 7.08%
5 | CCN1CCN(c2ccc(S(=O)(=O)N3CCCCC3)cc2NC(=O)c2ccc(F)cc2)CC1 | inactive | 
6 | CCOC(=O)c1nc(Nc2ccc(C(C)=O)cc2)c2ccccc2n1 | inactive | -13.6%
7 | O=C1C(Cc2ccc(O)cc2)NC(=S)N1C1CCCCC1 (centres undefined) | inactive | 9.32%
8 | O=C(CSc1nnc2c(Cl)cc(Cl)cn12)N1CCN(S(=O)(=O)c2ccccc2)CC1 | inactive | 0.68%
9 | Nc1nonc1-n1nnc(C(=O)N/N=C/c2cccc(Cl)c2Cl)c1CN1CCCC1 | inactive | 16.7%
10 | COCCNS(=O)(=O)c1ccc(F)c(OC)c1 | 20.6 µM (active) | 2.25%
11 | COc1ccc(NC(=O)N2Cc3ccccc3CC2C(=O)NC(C)(C)C)cc1 (centres undefined) | inactive | -0.759%
12 | COc1ccc(-c2[nH]ncc2CN(C)C(C)c2cccs2)c(F)c1 (centres undefined) | inactive | 8.77%
13 | COc1ccc(C(c2sc3nc(C)nn3c2O)N2CCc3ccccc3C2)cc1 (centres undefined) | inactive | 
14 | Cc1cc(C)c(OCC(=O)Nc2ccc(S(=O)(=O)N3CCOCC3)cc2)c(C)c1 | 2.31 µM (active) | 10.8%
15 | COc1cc(CNC2CCCCC2OC)cc(OC)c1OC (centres undefined) | inactive | 3.58%
16 | Cc1cc(C)cc(C(=O)N2CCN=C2SCc2ccc([N+](=O)[O-])cc2)c1 | 16.4 µM (active) | 28.4%
17 | Cc1[nH]c(=S)c(C#N)c(-c2ccccc2)c1C(=O)Nc1ccccc1 | 7.31 µM (active) | -24.7%
18 | CCOC(=O)c1ccc(-c2ccc(/C=N/NC(=O)Cc3nnc(N)s3)o2)cc1 | inactive | -10.3%
19 | O=C(CNS(=O)(=O)c1cccc2nonc12)NCc1ccc(F)cc1 | inactive | 
20 | CN(C(=O)c1ccc(Cl)c(S(=O)(=O)N2CCOCC2)c1)c1ccccc1C(=O)O | 0.82 µM (active) | -5.89%
21 | Cc1oc(-c2ccoc2)nc1CN(Cc1ccccc1)CC1CC1 | inactive | 1.56%
22 | COc1ccc(CNC(=O)CN2C(=O)NC(C)(c3cccc(Br)c3)C2=O)cc1 (centres undefined) | inactive | 15.2%
23 | Cc1ccc(S(=O)(=O)c2cc3c(=O)n4ccccc4nc3n(C3CCCC3)c2=N)cc1 | inactive | -1.32%

Row | Compound | Potency | cell number change
24 | C=CCSc1nsc(NC(=O)Nc2ccc(F)cc2)n1 | 5.17 µM (active) | -16.2%
25 | COc1ccccc1NC(=O)c1ccc(NC(=O)CSc2ncn[nH]2)cc1 | inactive | -3.32%
26 | CCC(C)(C)n1nnnc1C(c1cccnc1)N1CCN(c2cccc(C(F)(F)F)c2)CC1 (centres undefined) | inactive | -8.43%
27 | CCOc1ccc(-c2cc(C(=O)OC)nc3c2c(=O)n(C)c(=O)n3C)cc1 | inactive | 0.241%
28 | O=C(COC(=O)Cc1n[nH]c(=O)c2ccccc12)Nc1ccc(Cl)cc1F | inactive | -2.17%
29 | O=S(=O)(/N=C(\c1ccccc1F)N1CCCCC1)c1ccccc1 | inactive | -0.464%
30 | COc1ccc(NC(=O)CN2CCN(CC(=O)Nc3ccc(F)cc3)CC2)c(OC)c1 | 18.4 µM (active) | 21.1%
31 | O=C(Nc1cccc2ncccc12)c1cccnc1 | inactive | 4.51%
32 | Cc1cccc(NC(=O)/C=C/c2ccc([N+](=O)[O-])s2)c1 | 20.6 µM (active) | -28.2%
33 | COc1ccc(CCNC(=O)CCOc2cc(C)ccc2C)cc1OC | inactive | -23.2%
34 | CCC(C)C(NC(=O)OCc1ccccc1)C(=O)NC(Cc1ccc(O)cc1)C(=O)OC (centres undefined) | inactive | 15.2%
35 | CCOC(=O)c1c(-c2ccccc2)csc1NC(=O)C1CCCO1 (centres undefined) | inactive | -4.26%
36 | NC(=O)c1c(NC(=O)c2ccccc2)sc2c1CCC2 | inactive | -24.3%
37 | Cc1cc(C)c2nc(NC(=O)c3ccc([N+](=O)[O-])o3)sc2c1 | inactive | 8.03%
38 | Cc1ccc(CNC(=O)C(NS(=O)(=O)c2cccs2)C(C)C)cc1 (centres undefined) | inactive | 20.4%
39 | COc1ccc(N(C(=O)CNC(=O)c2ccco2)C(C(=O)NCC2CCCO2)c2ccccc2)cc1OC (centres undefined) | inactive | 7.66%
40 | CC(=O)Nc1ccc2nc(NS(=O)(=O)c3ccc(C)cc3)sc2c1 | inactive | 2.04%
41 | O=C1C=Cc2ccccc2/C1=C/c1[nH]c(=O)[nH]c1O | inactive | 1.79%
42 | CC1CN(S(=O)(=O)c2cccc(C(=O)Nc3ccccc3N3CCOCC3)c2)CC(C)O1 (centres undefined) | inactive | -20.3%
43 | O=C(O)CN1CCCC1=Nc1ccccc1 | inactive | 7.34%
44 | CC1CN(C(=O)c2ccc(C(=O)c3ccccc3)cc2)CC(C)O1 (centres undefined) | inactive | -18.7%
45 | COc1cccc(N2C(=O)C3CCCN3C2c2cccs2)c1 (centres undefined) | inactive | 
46 | CC(C)(C)C(=O)COC(=O)c1ccc2c(c1)C(=O)N(Cc1ccco1)C2=O | 0.259 µM (active) | 2.14%

Row | Compound | Potency | cell number change
47 | COc1ccc(C2CC(c3ccc(Br)cc3)=NN2C(=O)CSC2=NCCS2)cc1 (centres undefined) | inactive | -2.75%
48 | O=C(NCc1ccccc1)/C(=C/c1ccc([N+](=O)[O-])cc1)NC(=O)c1ccco1 | inactive | -3.81%
49 | Cc1ccc(C(CNC(=O)Nc2cccc(C)c2)N2CCN(C)CC2)cc1 (centres undefined) | inactive | -5.52%
50 | COc1ccc(CNC(=O)c2cc(C3CC3)nc3c2cnn3C(C)C)cc1OC | 11.6 µM (active) | 1.25%
51 | O=C(Nc1ccc2c(c1)OCCO2)c1ccc(Cl)cc1Cl | inactive | -12.4%
52 | CC(=O)Nc1ccc(S(=O)(=O)N2CCCN(S(=O)(=O)c3ccc(NC(C)=O)cc3)CC2)cc1 | inactive | -11.8%
53 | CC(C)C(NC(=O)c1ccccc1)C(=O)OCn1nnc2ccccc2c1=O (centres undefined) | 16.4 µM (active) | -15.7%
54 | CCc1ccc(OCCNC(=O)c2ccc(S(=O)(=O)N(C)C)cc2)cc1 | inactive | -5.09%
55 | CC(=O)C1=C(O)C(=O)N(Cc2ccccc2)C1c1ccccc1F (centres undefined) | 18.4 µM (active) | -6.03%
56 | COc1ccc(CCNc2nc(-c3cccnc3)nc3ccccc23)cc1OC | 9.2 µM (active) | 0.794%
57 | CCCN(CCC)CCCNC(=O)c1cn(CC)c2ccc(S(=O)(=O)N3CCOCC3)cc2c1=O | inactive | 5.34%
58 | Cc1ccccc1NS(=O)(=O)c1ccc(NS(=O)(=O)c2cccs2)cc1 | inactive | 22.7%
59 | COc1ccc(N2CCN(C(=O)CCCn3c(=O)c4cccn4c4cccnc43)CC2)cc1 | inactive | 22.2%
60 | COC(=O)c1c(NC(=O)CN2CCN(C(=O)c3ccco3)CC2)c2c(C)cccc2n1C | inactive | -8.93%
61 | C/C(=N\NC(=O)c1ccccc1OCc1ccc(F)cc1)c1ccccn1 | inactive | -7.7%
62 | O=C(COc1ccccc1)NCC1CCCO1 (centres undefined) | inactive | -0.966%
63 | O=C(N/N=C/c1cn(-c2ccccc2)nc1-c1ccccc1)c1ccco1 | inactive | 
64 | Cc1ccc(CSc2ncnc3c2cnn3-c2ccc(C)cc2)cc1 | inactive | -6.49%
65 | Cc1cc2c(cc1S(=O)(=O)NCc1ccccc1)n(C)c(=O)c(=O)n2C | inactive | -17.3%
66 | O=C(Nc1ccc(F)cc1)N1CCN(c2nc3ccccc3s2)CC1 | 4.11 µM (active) | 
67 | COc1ccccc1C(=O)C1CCCN(Cc2cccc3nccnc23)C1 (centres undefined) | inactive | 15%
68 | O=[N+]([O-])c1cccc(S(=O)(=O)NCCc2ccccc2)c1 | inactive | -15.1%
69 | O=C(NC(=S)Nc1ccc(S(=O)(=O)Nc2nccs2)cc1)c1ccccc1F | inactive | 13%

Row | Compound | Potency | cell number change
70 | CCc1ccc2oc(=O)cc(CN3CCN(Cc4ccccc4)CC3)c2c1 | inactive | 4.49%
71 | CC1Cc2ccccc2N1C(=O)CNCCCN(C)C (centres undefined) | 20.6 µM (active) | -0.87%
72 | Cc1ccc(CS(=O)(=O)CC(C)(O)c2ccccc2)cc1 (centres undefined) | inactive | 15.3%
73 | O=S(=O)(/N=C(/Nc1ccccc1F)c1ccccc1)c1ccccc1 | inactive | 
74 | COc1ccc(CN2CCN(Cc3cc4ccccc4o3)CC2CCO)c(F)c1 (centres undefined) | inactive | 5.21%
75 | CCCn1c(-c2cccc(F)c2)nc2c1c(=O)[nH]c(=O)n2Cc1ccccc1 | inactive | 13.3%
76 | CCCNC(=O)C1CCC(CNS(=O)(=O)c2cccc3nsnc23)CC1 (centres undefined) | inactive | 
77 | COc1ccc(/C(C)=N/NC(=O)CNC(=O)/C=C\c2ccco2)cc1 | inactive | 25.3%
78 | CCOC(=O)C1(Cc2cccc(Cl)c2)CCCN(C(=O)c2cc(CC)on2)C1 (centres undefined) | 2.31 µM (active) | -22.9%
79 | O=C(CS(=O)CC(=O)N(CC(=O)NC1CCCC1)c1ccc2c(c1)OCCO2)Nc1ccc(F)cc1 (centres undefined) | inactive | 11.4%
80 | CC1CCCCC1NC(=O)CN1C(=O)NC(Cc2ccccc2)(Cc2ccccc2)C1=O (centres undefined) | inactive | 27.7%
81 | O=C(CN1C(=O)NC2(CCCCCCC2)C1=O)Nc1ccc(Cl)cc1 | inactive | 27.1%
82 | CC(=O)N(C(C)=O)c1nc(-c2ccccc2)cn1/N=C/c1ccccc1 | 1.64 µM (active) | -51.6%
83 | COc1cc(/C=C(\C#N)C(=O)NCc2cccs2)ccc1O | inactive | -0.911%
84 | Cc1cc(OC(C)C(=O)N2CCN(c3ccccc3)CC2)c2c(C)c(C)c(=O)oc2c1 (centres undefined) | inactive | 5.19%
85 | Cc1c(C(=O)N2CCCCC2)c(S(=O)(=O)NCCc2ccccc2)c(C)n1C | inactive | -0.59%
86 | COC(=O)CNC(=O)c1cc(OC)cc(OC)c1 | inactive | 7%
87 | Cc1cc(SC(C)C(=O)Nc2c(C)n(C)n(-c3ccccc3)c2=O)nc2ccccc12 (centres undefined) | inactive | -14.4%
88 | CCCCNC(=S)NNC(=O)c1cccnc1 | inactive | 0.804%
89 | O=C(CSc1ccc([N+](=O)[O-])cn1)Nc1nccs1 | 18.4 µM (active) | 2.83%
90 | CCn1c(C)c(C(C)=O)c(SC)nc1=S | 23.1 µM (active) | -9.08%
91 | O=C(O)c1ccc(N2N=C(c3ccccc3)CC2c2ccccc2)cc1 (centres undefined) | inactive | -6.08%
